TDP1 cell noCPT: qHTS for Inhibitors of human tyrosyl-DNA phosphodiesterase 1 (TDP1): qHTS in cells in absence of CPT | DT40 Tdp1-/- hTDP1 cells, no CPT, ATP luminescence, 48 h | Potency, µM (doses to about 46.2 µM), for inactives: top-dose activity change, negative = growth inhibition, hits mostly inhibitors | 420,000 tested, 15% active | AID 686978, 2013; also: potency is read from the fitted curve at half-maximal effect; nearly all actives have a fitted effect of over 55% in size
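Seeded 400 DT40-hTDP1 cells/well (vehicle DMSO, no 20 nM CPT); pinned compounds; ≥48 hr at 37 °C; CellTiter-Glo luminescence as viability measure.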
DT40 TDP1 CPT: DT40-hTDP1 cell growth loss with CPT; chicken DT40 Tdp1-/-;hTDP1 cells + 20 nM CPT, ATP luminescence, 48 h; Potency, µM (series often up to 46.2 µM), inactives show top-dose activity change, negative = growth inhibition, hits mostly inhibitors; 420,000 tested, 12% active; also: potency is read from the fitted curve at half-maximal effect; nearly all actives have a fitted effect of over 55% in size
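Cell growth measured by CellTiter-Glo luminescence after a minimum 48 h, 37 C compound exposure with 20 nM CPT in Tdp1-knockout DT40 cells stably expressing hTDP1, seeded 400/well; qHTS titration format.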
HT1080 IDH1KD tx: toxicity to HT-1080 IDH1 knockdown cells (counter line); Potency, µM (doses to about 46.1 µM), for inactives: top-dose activity, negative = toxicity, hits mostly cytotoxic; AID 686971; HT-1080 IDH1 knockdown viability, ATP luminescence, 48 h; 360,000 tested, 2% active;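 also: potency is read from the fitted curve at half-maximal effect; 0% = DMSO wells and -100% = cell-free medium wells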
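Using the IDH1-knockdown HT-1080 line run in the same batch and compound series as the NT line, viability after 48 h at 37 °C was determined by CellTiter-Glo luminescence and expressed as % activity.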
IL-1B inflam inh: inflammasome signaling inhibition, IL-1 beta readout; activity change, % at 57.5 µM; 360,000 tested, 4.7% active; THP-1 LPS/ATP IL-1B secretion, AlphaLISA, 16 h; active compounds read low; in the data active = activity change below about -50%; inconclusive = mostly about -30% to -49%
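THP-1 cells pretreated 1 hr with compounds (up to 57.5 uM final), then stimulated with LPS (250 ng/mL final) plus ATP (1.25 mM final); secreted IL-1B measured by AlphaLISA after 16 hr, decreased signal indicating inhibition.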
ELG1 DNA repair: inhibitors of ELG1-dependent DNA repair in HEK293T cells | Potency, µM (titrated, usually from 46.1 µM), for the others: top-dose activity change, negative = inhibition, hits mostly inhibitors | HEK293T ELG1-luciferase reporter, luminescence, 16 h; DNA damage induced by 5-fluorouridine | 330,000 tested, 2.3% active; also: potency is read from the fitted curve at half-maximal effect; nearly all actives have a fitted effect of over 55% in size
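Quantitative HTS, concentration-response format. 2,000 cells/well co-treated with 5-fluorouridine and compound, 16 hr in 5% CO2 at 37 °C; ONE-Glo luminescence read after 30 min.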
HT1080-NT tox: kills 2HG-producing HT-1080-NT fibrosarcoma cells | HT-1080-NT fibrosarcoma viability, CellTiter-Glo ATP luminescence, 48 h | Potency, µM (titrated, usually from 46.1 µM), for inactives: top-dose activity, negative = less viability, hits mostly cytotoxic | 360,000 tested, 1.6% active;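 also: NT is the 2HG producing partner of a matched IDH1 knockdown line; potency is read from the fitted curve at half-maximal effect; 0% = DMSO-treated cells and -100% = media-only wells without cells; nearly all actives have a fitted effect of over 55% in size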
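A 48-hour cytotoxicity screen used HT-1080-NT cells plated 2 hours before compound delivery. ATP-based CellTiter-Glo luminescence measured viability, normalized to DMSO and no-cell controls.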
Active calls of the source: *; ? = inconclusive; nt = no result given. Only some compounds are listed: those with a hit (about 19% of all), similar ones and a draw of the others. Unless noted, calls follow the shape of the dose curve; as a rule, active = well fitted curve in the direction sought with a large enough effect; inconclusive = small, poorly fitted or top-dose-only effect, or another doubt; inactive = no such curve, though single readings can be large; an effect the other way counts as inactive or inconclusive. Unless noted, % is scaled to controls: 0 for no effect and ±100 for the full control effect.

SMILES	TDP1 cell noCPT	DT40 TDP1 CPT	HT1080 IDH1KD tx	IL-1B inflam inh	ELG1 DNA repair	HT1080-NT tox
Cc1ccc(O)c(C=Nc2cc(C)ccc2O)c1	5.2µM*	5.8µM*	18%	2	1%	-9%
COc1ccc(OCC(=O)Nc2ccc3c(c2)nc(CCN2CCN(c4ccccn4)CC2)n3C)cc1	?	18µM*	?	56	nt	-29%
CC1=CC2=NC(=O)/C(=C\c3cccn3CCOc3ccccc3C)C(=N)N2O1	?	21µM*	?	?	?	?
c1ccc(Nc2nc(N3CCNCC3)nc(N3CCOCC3)n2)cc1	?	?	-15%	-63*	-9%	-26%
O=C(Nc1ccc2[nH]ncc2c1)c1ccccc1Cl	-16%	-14%	-11%	?	?	-10%
C/C(=N\NC(=S)NC1CCCCC1)c1cccc(C(F)(F)F)c1	23µM*	21µM*	6%	58	-8%	25%
Cc1ccc2c(c1)c1c(c(=O)n(-c3cccc(Cl)c3)c(=O)n1CC(=O)c1ccc(Cl)cc1)n2C	-1%	1%	nt	nt	nt	nt
O=C(Cc1c(F)cccc1Cl)NNC(=O)c1ccccc1Cl	12%	-7%	-1%	10	15%	4%
CCCOC(=O)c1ccc(-c2c(C)noc2-c2ccc(OC)cc2O)o1	?	-29%	?	-20	21µM*	-35%
Cc1ccc(N/C(N)=N/c2nc(C)cc(C)n2)cc1	21µM*	15µM*	1%	-18	0%	1%
COc1ccc(NC(=O)CSc2nnc(NC(=O)C3CC3)s2)cc1OC	7%	0%	12%	-9	-4%	2%
CC(C)(C)NC(=O)C(c1ccncc1)n1c(-c2ccc(C(F)(F)F)cc2)nc2ccccc21 (stereo not drawn)	?	?	21µM*	-16	nt	?
CC(=O)OC1C[C@]2(C)[C@@H](CC(O)C3[C@]4(C)CCC(O)C(C)[C@@H]4CC[C@]32C)/C1=C(/CCC=C(C)C)C(=O)O (stereo partly drawn)	3%	10%	nt	nt	nt	nt
COc1ccc(NC(C)=O)cc1S(=O)(=O)N1CC=C(c2ccccc2)CC1	9%	0%	2%	8	4%	3%
O=C(c1ccncc1)c1ccc(NS(=O)(=O)c2ccc(Br)s2)cc1	18µM*	16µM*	0%	26	7%	-2%
CN(CC(=O)Nc1ccc(Cl)c(C(F)(F)F)c1)C(=O)c1cccc(N2C(=O)CCC2=O)c1	?	-25%	-3%	31	?	-11%
CCOC(=O)c1sc(NC(=O)C(CC)Sc2nnc3c4ccccc4n(CC)c3n2)nc1C (stereo not drawn)	?	6.5µM*	7%	40	-2%	7%
Cc1ccc(NC(=O)c2cc3c([nH]c2=O)CC(C)(C)CC3=O)cc1	-24%	?	nt	nt	nt	nt
NC(N)=Nc1ccc(/C=C2\C=Cc3ccccc32)cc1	13µM*	11µM*	nt	nt	nt	nt
COc1ccc(/C=C(\C#N)c2nc(-c3cc(Cl)ccc3OC)cs2)cc1	-17%	-16%	nt	nt	nt	nt
CC(C)(C)c1ccc(C(=O)Nc2ccc(-c3nc4ccccc4o3)c(O)c2)cc1	-17%	5%	nt	nt	nt	nt
COc1cc(Cl)c(C)cc1NC(=O)c1cn(C2CCCC2)c(=O)c2c1c1ccccc1n2C	?	0.65µM*	nt	nt	nt	nt
COc1cccc(Nc2nc(Nc3ccc(Cl)c(C(=O)O)c3)nc(C)c2[N+](=O)[O-])c1	-17%	-23%	-1%	18	16%	-5%
Cc1cc(Cl)ccc1NC(=O)C(=O)NCc1ccco1	-19%	-21%	nt	nt	nt	nt
O=C(OC1CC2CC1[C@H]1CCCCN1C2=O)N1CCC(c2ccccc2)CC1 (stereo partly drawn)	16µM*	?	-6%	23	nt	-2%
SMILES	TDP1 cell noCPT	DT40 TDP1 CPT	HT1080 IDH1KD tx	IL-1B inflam inh	ELG1 DNA repair	HT1080-NT tox
CCOC(=O)/C(=C\c1ccc(N2CCC(c3ccccc3)=N2)cc1)C(C)=O	?	?	1%	?	nt	5%
O=C(CC(=O)N/N=C/c1ccc(Cl)cc1Cl)NCc1ccccc1	-6%	-8%	0%	4	6%	0%
C=CCNC(=S)N/N=C(\C)c1cccc(NC(C)=O)c1	-4%	9%	4%	-12	-2%	9%
CC1=C(C(=O)Nc2ccc(C)c(C)c2)C2(CCCCCC2)OC1=O	?	15µM*	nt	nt	nt	nt
O=C(CN(C(=O)CCC(=O)Nc1nccs1)c1ccc2c(c1)OCO2)NCc1ccccc1	-15%	-8%	-11%	-7	-1%	-7%
O=C(C[n+]1cc(-c2ccc(Cl)cc2)n2c1CCC2)N1c2ccccc2Sc2ccccc21	13µM*	9.2µM*	-11%	-57*	10%	-4%
CCOC(=O)/C(=N/Nc1ccccc1)c1csc(Nc2ccccc2)n1	?	?	?	-1	?	?
Cc1ccc(Cl)cc1-n1ncc2c(Nc3ccc4c(c3)OCCO4)ncnc21	?	26µM*	nt	nt	nt	nt
O=C(Cn1c(=O)n(-c2ccccc2)c(=O)c2c3c(sc21)CCC3)c1ccc(Br)cc1	?	-20%	nt	nt	nt	nt
Cc1cccc(C)c1NC(=O)CN1C(=O)NC(C)(C2CC2)C1=O (stereo not drawn)	5%	9%	-8%	16	2%	0%
COc1cccc(C(C)(O)c2nc(-c3cccc4cccnc34)cs2)c1 (stereo not drawn)	?	?	4%	28	nt	9%
CCCCN(CCCC)S(=O)(=O)c1ccc2oc(C(=O)NCc3ccc(C)cc3)c(C)c2c1	13µM*	8.2µM*	nt	nt	nt	nt
Cc1ccc(N(CC(=O)N2CCc3ccccc32)S(=O)(=O)c2cccs2)cc1	18µM*	?	0%	-14	-11%	-3%

Screening results from PubChem BioAssay.
